Assay outcomes: PubChem, National Center for Advancing Translational Sciences (NCATS)
Only a selection was taken, and hits are over-represented in it overall.
Pf Dd2 inh: qHTS Primary assay for Inhibitors of Plasmodium falciparum Dd2 growth in vitro; 120,000 compounds, 4.3% hits; P. falciparum Dd2 growth, SYBR Green, 72 h; Potency, µM (titrated, usually from 28.9 µM), for the others: top-dose activity, negative = inhibition, hits mostly inhibitors; active means well fitted inhibition curve with a large enough effect;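 further: plate controls were DMSO vehicle for no effect and reference drug for full effect; nearly all actives have a fitted effect of over 65% in size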
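Infected erythrocytes (Dd2, 0.3% parasitemia, 2.5% hematocrit final) are added to compound in RPMI-1640/Albumax II medium, grown 72 h at 37C in low oxygen, then lysed with saponin/Triton-X containing SYBR Green and read by fluorescence.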
* marks the source's active call; other numbers are inactive results; ! = not active in a repeat; [ ] = remark or other dose. Potency means the concentration at half of the fitted maximal effect.

What do the screens show for `C[S+](=O)([O-])c1ccc(-c2nc(C(=O)NC3CC3)n3ccccc23)cc1`?
Pf Dd2 inh: inactive

How did Cc1nn(-c2ccccn2)c(C)c1[C@@H]1C=C[C@@H](NC(=O)CC(C)(C)CC(=O)O)C1 do in these assays?
Pf Dd2 inh: inactive

What do the screens show for `O=C(c1c(F)cccc1F)N1CCC(OC2CCN(Cc3ccccc3)CC2)CC1`?
Pf Dd2 inh: 11µM*

How did N#Cc1ccc(CN2CCC3(COC(=O)N3Cc3ccccc3)C2)cc1 (stereo not drawn) do in these assays?
Pf Dd2 inh: -5%[44.1 µM]

What do the screens show for `O=C(c1ccc2c(c1)OCO2)N1CC(c2noc(C3CCCN3CC3CC3)n2)C1` (stereo not drawn)?
Pf Dd2 inh: 5µM*

What do the screens show for `COC(=O)[C@H](Cc1ccc(OC)cc1)NC(=O)[C@@H]1CNCCN1S(=O)(=O)c1ccccc1`?
Pf Dd2 inh: inactive

What do the screens show for `O=C1c2ccccc2-c2onc3c(N4CCN(C5CCCCC5)CC4)cc(NCCO)c1c23`?
Pf Dd2 inh: 5µM*

What do the screens show for `CC(=O)N1Cc2ccccc2OC2(CCN(C(=O)NC(C)C)CC2)C1`?
Pf Dd2 inh: -9%

What do the screens show for `Cc1cnc(CCNC(=O)Nc2ccc3c(c2)OCCO3)n1Cc1ccc(F)cc1`?
Pf Dd2 inh: -6%

Results for Cc1ccc(-c2cccc(CN3CCCC(c4nc5ccc(F)cc5c(=O)[nH]4)C3)c2)c(C)c1 (stereo not drawn) ?
Pf Dd2 inh: 13µM*!

How did Cc1ccccc1C(=O)NCC(c1ccc(N(C)C)cc1)N1CCCC1 (stereo not drawn) do in these assays?
Pf Dd2 inh: -19%

Results for CC(=O)NCCNC(=O)C[C@@H]1CCNC[C@@H]1Cc1cc(-c2ccccc2)on1 ?
Pf Dd2 inh: 15%[44.1 µM]

How did CCOc1ccccc1NC(=O)C1=C(C)Nc2ncnn2C1c1ccc(C)o1 (stereo not drawn) do in these assays?
Pf Dd2 inh: -10%

What do the screens show for `CS(=O)(=O)N1CCCC(C(=O)N2CCOCC2)CCNC(=O)CC1` (stereo not drawn)?
Pf Dd2 inh: 39%

Results for O[C@@H]1C[C@@H](c2nc(Cc3ccccc3)no2)N(Cc2cc3ccccc3o2)C1 ?
Pf Dd2 inh: 14µM*

What do the screens show for `CN1CCN(Cc2nc(C3(O)CCN(Cc4ccccc4)CC3)cs2)CC1`?
Pf Dd2 inh: inactive

How did COc1ccc(CC(=O)N2CCC3(CC2)CN(C(=O)c2ccc(Cl)cc2)CCO3)cc1 do in these assays?
Pf Dd2 inh: -8%

Results for COc1ccc(NC(=O)N[C@@H]2C=C[C@@H](c3c(C)nn(-c4ccc(C(C)C)cc4)c3C)C2)cc1 ?
Pf Dd2 inh: 11µM*

How did CCC(=O)N1CCCCCCNC(=O)[C@@H]2CCC[C@@H]21 do in these assays?
Pf Dd2 inh: 11%

Results for Cc1nn2c(c1-c1ccccc1C(C)C)N(C(=O)Cc1ccc(O)cc1)CCC2 ?
Pf Dd2 inh: inactive

What do the screens show for `CCOc1cccc(CN2CCC(C)(c3noc(C4CCOCC4)n3)CC2)c1`?
Pf Dd2 inh: -12%

How did COc1ccc(-c2nnc3n2CCN(C(=O)c2ccc(C(F)(F)F)cc2)C3)cc1 do in these assays?
Pf Dd2 inh: -27%

Results for CN(C(=O)Cn1cccc1-c1nc(-c2ccc3c(c2)OCO3)no1)c1ccccc1 ?
Pf Dd2 inh: inactive

What do the screens show for `Cc1nc2nncn2c(Nc2ccc(F)cc2)c1C`?
Pf Dd2 inh: 5%

How did O=C(c1ccccn1)N1CCN(C(=O)c2nnn3c2COC(c2ccccc2)C3)CC1 (stereo not drawn) do in these assays?
Pf Dd2 inh: inactive

Results for Cc1ccc(-c2onc(C)c2C)cc1S(=O)(=O)N1CCN(c2ccccc2F)CC1 ?
Pf Dd2 inh: 14%

What do the screens show for `CC(C)(C)OC(=O)N1CCC(c2c(C(=O)N3CCC(c4ccccc4)C3)cnn2-c2ccc(Cl)cc2)CC1` (stereo not drawn)?
Pf Dd2 inh: 4.5µM*

How did CCOC(=O)c1[nH]c(C)c(CCC(=O)N2CCN(c3cccc(OC)c3)CC2)c1C do in these assays?
Pf Dd2 inh: 4µM*

How did Cc1cc(C)c(NC(=O)CSC2=Nc3ccccc3C3=NC(CC(=O)NCc4cccs4)C(=O)N23)c(C)c1 (stereo not drawn) do in these assays?
Pf Dd2 inh: 13µM*

How did O=C(CCCn1c(=O)[nH]c2ccc(Br)cc2c1=O)N1CCN(c2cccc(Cl)c2)CC1 do in these assays?
Pf Dd2 inh: inactive

Results for CS(=O)(=O)Nc1ccc(C2(C(=O)N3CCN(c4ccccn4)CC3)CCCCC2)cc1 ?
Pf Dd2 inh: inactive

Results for CCc1ccc(CNC(=O)C2CCCN(c3nnc(C)c4c(C)n(-c5ccccc5)nc34)C2)cc1 (stereo not drawn) ?
Pf Dd2 inh: -29%

What do the screens show for `COc1cc(NC(=O)C2(Cc3cccnc3)CCCCC(=O)N2)cc(OC)c1` (stereo not drawn)?
Pf Dd2 inh: inactive

Results for Cc1ccc(-n2cc(CN3CCN(C)C(CCO)C3)cn2)cc1 (stereo not drawn) ?
Pf Dd2 inh: -22%

Results for Cc1ccc(-c2cc(-c3cccnc3)c3cncn3c2)cn1 ?
Pf Dd2 inh: inactive

Results for CCOc1cc(C(=O)N2CCC[C@H]2c2nc(-c3ccc(C)cc3)no2)cc(OCC)c1OCC ?
Pf Dd2 inh: inactive

How did CC1(COc2ccccc2)COc2ccc(C(=O)NCc3cccc(F)c3)cc2N1 (stereo not drawn) do in these assays?
Pf Dd2 inh: -14%[44.1 µM]

What do the screens show for `O=C1NCCC[C@@H]1NC(=O)[C@@H]1CN(C(=O)C2CCNCC2)CCN1C(=O)c1ccccc1`?
Pf Dd2 inh: -22%

What do the screens show for `O=C(C[C@H]1NC(=O)c2ccccc2NC1=O)Nc1cccc2[nH]ccc12`?
Pf Dd2 inh: -22%

How did O=C(CC1CCN(C(=O)c2cccc(F)c2)C1)NCc1ccccc1 (stereo not drawn) do in these assays?
Pf Dd2 inh: -3%

Results for CCC1CCc2nc3sc(C(=O)Nc4ccc(F)c(Cl)c4)c(N)c3cc2C1 (stereo not drawn) ?
Pf Dd2 inh: -7%

How did COc1ccc(Cl)cc1NC(=O)CCC1CCCN(C(=O)CCc2scnc2C)C1 (stereo not drawn) do in these assays?
Pf Dd2 inh: -23%

What do the screens show for `Cc1ccc(-c2nc(C)c(CCNC(=O)c3ccccc3Br)s2)cc1`?
Pf Dd2 inh: -11%

What do the screens show for `CCOc1ccc(NC(=O)c2cnc(Nc3ccccc3OC)c3ccccc23)cc1`?
Pf Dd2 inh: inactive

Results for CC(C)C(=O)N1CCCCCCNC(=O)[C@@H]2C[C@@H](C(=O)N3CCN(c4ccccn4)CC3)C[C@@H]21 ?
Pf Dd2 inh: -21%

What do the screens show for `C[C@H](O)c1onc(-c2ccc(Cl)cc2)c1C(=O)NC1CCC1`?
Pf Dd2 inh: -16%[44.1 µM]

What do the screens show for `CC(=O)N1CC2(CCCN2CC2CC2)Cc2ccccc21` (stereo not drawn)?
Pf Dd2 inh: 10µM*

What do the screens show for `CCN1C(=O)CCN(C(=O)c2cccc(C#N)c2)CC12CCOCC2`?
Pf Dd2 inh: 6%

What do the screens show for `O=C1CCSC2(C(=O)N(Cc3ccc(F)cc3)c3ccccc32)N1c1ccccc1` (stereo not drawn)?
Pf Dd2 inh: -27%

What do the screens show for `Cc1coc2c(C)c3oc(=O)c(CC(=O)NCc4ccccc4)c(C)c3cc12`?
Pf Dd2 inh: -8%

How did COCCNc1cc(N2CCN(C3CCCCC3)CC2)c2noc3c2c1C(=O)c1ccccc1-3 do in these assays?
Pf Dd2 inh: 0.89µM*

Results for Cn1ccnc1C(=O)N1CCCN(S(C)(=O)=O)C(c2ccccc2)CC(=O)NCC1 (stereo not drawn) ?
Pf Dd2 inh: inactive
